Rows were chosen to be rich in hits. Some 1.5% of all compounds tested hit in one or more screens of this group.
hDAT+cocaine – human DAT dopamine uptake with cocaine, either direction. LLC-PK1 hDAT cells, [14C]-dopamine uptake with cocaine IC80; actives deviate in either direction. B-score at 10 µM. 110,000 compounds, 1.3% hits;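 active means Z score or B-score, a plate-position-corrected score, falls beyond the plate's 99.7% confidence bounds, in either direction; inactive means both scores lie inside the 99.7% bounds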
Target sequence (Q01959 whole entry, looked up): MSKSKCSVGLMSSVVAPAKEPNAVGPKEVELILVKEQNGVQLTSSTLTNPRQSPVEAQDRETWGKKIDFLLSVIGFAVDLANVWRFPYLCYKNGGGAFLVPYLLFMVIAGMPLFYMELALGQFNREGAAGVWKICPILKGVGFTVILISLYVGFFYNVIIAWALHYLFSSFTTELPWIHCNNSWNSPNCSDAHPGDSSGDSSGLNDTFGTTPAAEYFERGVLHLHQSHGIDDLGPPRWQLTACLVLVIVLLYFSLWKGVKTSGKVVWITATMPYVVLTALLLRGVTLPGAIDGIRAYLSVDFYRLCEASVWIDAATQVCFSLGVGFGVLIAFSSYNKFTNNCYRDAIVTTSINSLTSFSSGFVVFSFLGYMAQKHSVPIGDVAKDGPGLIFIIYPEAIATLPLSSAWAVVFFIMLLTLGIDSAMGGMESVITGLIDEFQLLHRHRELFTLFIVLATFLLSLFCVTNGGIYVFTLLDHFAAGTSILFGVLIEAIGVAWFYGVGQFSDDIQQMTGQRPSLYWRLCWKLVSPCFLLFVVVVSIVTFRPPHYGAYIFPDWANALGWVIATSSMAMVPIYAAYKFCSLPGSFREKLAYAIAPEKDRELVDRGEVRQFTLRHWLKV
MRP-1 activ – activates MRP-1. viability increase, % at 10 µM. 140,000 compounds, 0.61% hits. H69AR cells + doxorubicin, viability rescue, CellTiter-Glo;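 active means viability gain under doxorubicin at or above a set limit, the compound median plus 3 SD, cut at about 4.7% in these data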;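 further: MRP-1 overexpressing cells given doxorubicin 25 µM after compound pretreatment; 18-22 h compound pretreatment then 72 h with doxorubicin before readout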
MRP reversal – reverses drug resistance mediated by MRP | H69AR cells + 2 uM doxorubicin, CellTiter-Glo, 72 h | AID 602 | differential viability (reversal), % at 10 µM | 85,000 compounds, 0.04% hits;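 active means viability drop by adding the cancer drug above about 55%, with treated viability meeting a 40% cutoff, limit read from the data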;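 further: larger differential means the compound sensitizes cells more to doxorubicin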
Each line names hits and unclear results; the compound was inactive in the other large screens.

CCSc1nnc(-c2ccc(Cl)cc2)c2ccccc12	none (no result: MRP reversal)
O=C(O)O	none (no result: MRP reversal)
O=C(COc1ccccc1)NC(NC(=S)Nc1ccccc1O)C(Cl)(Cl)Cl (centres undefined)	hDAT+cocaine -3.68 (no result: MRP reversal)
C=C(C)C(=O)N1CC2(CC(c3cccc(NC(=O)CCCCC)c3)=NO2)C[C@H]1C(N)=O (some centres undefined)	none (no result: MRP-1 activ, MRP reversal)
O=C(Cc1ccccc1)Nc1nc(-c2cccs2)cs1	none
CCn1c(CNc2ccc(Cl)cc2)nnc1SCc1ccccc1	hDAT+cocaine 1.77 (no result: MRP reversal)
Cn1c2c(c(=O)n(C)c1=O)C(c1ccc(Cl)cc1)C(C#N)=C(N)O2 (centres undefined)	none (no result: hDAT+cocaine, MRP reversal)
CC1CCC(C(=O)NC(C(=O)N2CCC(N3CCCCC3)CC2)C(C)C)CC1 (centres undefined)	hDAT+cocaine -2.69
CCOC(=O)C1=C(C)NC(C)=C(C(=O)OCC)C1c1sccc1C	none (no result: MRP reversal)
C=CCNC(=O)c1onc(CSc2ccc(F)cc2)c1C(=O)NCCOC	none (no result: MRP reversal)
CCNc1nc(NCC)nc(OCCOC(=O)Nc2ccccc2)n1	none (no result: hDAT+cocaine, MRP reversal)
C/C(CC(=O)Nc1ccccn1)=N\NC(=O)C(=O)Nc1ccccc1C	hDAT+cocaine 3.23 (no result: MRP reversal)
CCCCC1S/C(=N/N=C/c2ccc(OC)cc2)N(Cc2ccc(OC)cc2)C1=O (centres undefined)	MRP-1 activ 5.4
Fc1ccc(N2CCN(c3ncnc4c3nnn4Cc3ccccc3Cl)CC2)cc1	MRP-1 activ 5.0
CN(c1ccc(OCC(=O)N2CCCCC2)cc1)S(=O)(=O)c1cccs1	hDAT+cocaine 3.02
COc1ccc(Cl)cc1N(CC(=O)NCC(C)C)S(=O)(=O)c1ccc(C)c([N+](=O)[O-])c1	none (no result: hDAT+cocaine, MRP reversal)
O=C(Nc1ccc([N+](=O)[O-])cc1)Nc1ccc(OC(F)F)c(Cl)c1	none (no result: hDAT+cocaine, MRP reversal)
O=C(Nc1ccc(Br)cc1)C(c1ccccc1)c1ccccc1	none (no result: MRP-1 activ, MRP reversal)
Cc1ccc2nc(N3CCN(C=O)CC3)nc(-c3ccccc3)c2c1	hDAT+cocaine 2.84
Cc1cccc(S(=O)(=O)c2c(N)n(/N=C/c3ccco3)c3nc4ccccc4nc23)c1	none
CSc1ccccc1NC(=O)Nc1ccc(F)c(Cl)c1	none
O=C(NCCCn1ccnc1)c1cc(S(=O)(=O)N2CCOCC2)c(Cl)cc1Cl	none
Cc1oc2c(O)c(O)ccc2c(=O)c1-c1ccccc1	none (no result: MRP-1 activ, MRP reversal)
CCOC(=O)CN1N=C(c2ccc(Cl)s2)CSC1=O	none (no result: hDAT+cocaine, MRP reversal)
Cn1c(O)c(N=NC(=O)Cn2c(C(F)(F)F)nc3ccccc32)c2ccccc21	none (no result: hDAT+cocaine, MRP reversal)
Cc1ccccc1NC(=O)CCN1C(=O)CSC1=O	none
CCO[C@@H]1OC(C(=O)O)=C[C@H](C)[C@H]1CCCO	none (no result: MRP-1 activ, MRP reversal)
COc1ccc(-c2cc3nc(C)cc(C)n3n2)c(OC)c1	none (no result: hDAT+cocaine, MRP-1 activ)
COC(=O)C1=C(C(=O)OC)[C@@H]2N(C)c3ccc(OC)cc3[C@@]23C[C@@H](C(=O)OC)N(C(=O)c2cc(C)oc2C)C3=N1	none (no result: MRP-1 activ, MRP reversal)
O=[N+]([O-])c1ccc(OCc2cn([C@@H](CO)c3ccccc3)nn2)c(Br)c1	none (no result: MRP-1 activ, MRP reversal)
Cc1c(OCC(=O)OC(C)C)ccc2c3c(c(=O)oc12)CCC3	none
Cc1csc(NC(=O)CSc2nnc(NC(=O)COc3ccccc3)s2)n1	none (no result: hDAT+cocaine, MRP reversal)
COCC(C)NC(=O)NC1(C(F)(F)F)Oc2ccc(Cl)cc2O1 (centres undefined)	hDAT+cocaine -3.16
C/C(=N/NC(=O)CN1CCN(S(=O)(=O)c2ccc(Br)cc2)CC1)c1ccco1	none (no result: hDAT+cocaine, MRP reversal)
CC12CN3CCN(CC(C3)/C1=N\N=C1/C3CN4CCN(C3)CC1(C)C4)C2	none (no result: hDAT+cocaine, MRP reversal)
Cc1ccc(Cn2nnc3c(=O)[nH]c(C4CCN(C(=O)Cc5cccs5)CC4)nc32)cc1	hDAT+cocaine 3.37
CC1=C(C(=O)OCC(C)C)C(c2cccc(F)c2)N2C(=O)C(C)SC2=N1 (centres undefined)	none
Nc1nc(Nc2ccccc2)nc2c1ncn2[C@@H]1O[C@H](CO)[C@@H](O)[C@H]1O	none (no result: MRP-1 activ, MRP reversal)
CCn1c(SCC(=O)c2ccc3c(c2)Cc2ccccc2-3)nnc1-c1ccc(N)cc1	hDAT+cocaine 1.71 (no result: MRP reversal)
CCOC(=O)Cc1csc(NC(=O)COc2ccc(N(C)S(=O)(=O)c3cccs3)cc2)n1	none
Cc1ccc(O)c(/C=N/NC(=O)c2[nH]ncc2Br)c1	MRP-1 activ 4.9 (no result: hDAT+cocaine, MRP reversal)
NC(=O)c1ccccc1NS(=O)(=O)c1cccs1	hDAT+cocaine -3.16
CC(=O)Nc1nnc(SCC(=O)NCCOc2ccccc2)s1	hDAT+cocaine -8
O=C(Cc1ccccc1F)Nc1nc(-c2cccs2)cs1	hDAT+cocaine 3.35
O=C(c1ccc2nc(N3CCOCC3)sc2c1)N1CCC(Cc2ccccc2)CC1	none
CCCCOC(=O)n1c(SCC(=O)N(CC)CC)nc2ccccc21	hDAT+cocaine 3.93
CCOc1ccc(OCC)c(NS(=O)(=O)c2ccc3c(c2)CCN3C(=O)C2CCC2)c1	none
Fc1ccccc1NC(=S)N1CCN(Cc2ccccc2)CC1	none (no result: hDAT+cocaine, MRP reversal)
Cc1cc(N)n(-c2ccccc2)n1	none (no result: hDAT+cocaine, MRP reversal)
CC1=C(C(=O)Nc2ccccc2C)C(c2ccc(C)o2)N2C(=O)CSC2=N1 (centres undefined)	MRP-1 activ 7.3
C=CCn1c(=O)/c(=C/c2ccc(F)cc2)s/c1=C(\C#N)c1nnc2n1CCCCC2	none
CCOC(=O)C1=C(C)N(CCCC(=O)O)C(=O)NC1c1ccccc1OS(=O)(=O)c1ccc([N+](=O)[O-])cc1 (centres undefined)	none (no result: MRP-1 activ, MRP reversal)
COC(C/C=C\[C@H](O)[C@H](C)OCc1ccccc1)OC	none (no result: MRP-1 activ, MRP reversal)
CC(CN1CCCCC1)OC(=O)C(C)(c1ccccc1)c1ccccc1 (centres undefined)	none
Cc1ccc(NC(=O)CC2C(=O)NC3CCCCC3N2C(=O)c2ccc(F)cc2)cc1C (centres undefined)	none
COc1ccc(C2=NOC(C)(c3nnc(-c4ccc(Cl)cc4)o3)C2)cc1 (centres undefined)	none (no result: MRP-1 activ, MRP reversal)
CCOC(=O)C(Oc1ccc2c(-c3ccc(OC)cc3)cc(=O)oc2c1C)c1ccccc1 (centres undefined)	none (no result: MRP reversal)
CC1=C(C(=O)OCc2ccccc2)C(c2ccccc2OS(=O)(=O)c2ccc([N+](=O)[O-])cc2)NC(=O)N1CCCC(=O)O (centres undefined)	hDAT+cocaine 2.76 (no result: MRP-1 activ, MRP reversal)
CCOC(=O)CC1C(=O)NCCN1C(=O)c1ccc(F)cc1F (centres undefined)	hDAT+cocaine -3.39
C=CCOc1c(CNc2ccc(C(=O)O)cc2)cccc1OC	none (no result: hDAT+cocaine, MRP reversal)
N/C(=N\N=C\c1ccc2c(c1)OCO2)c1nonc1N	MRP-1 activ 5.6 (no result: hDAT+cocaine, MRP reversal)
O=C1NC2(CCCC2)N=C1c1ccc(F)cc1	hDAT+cocaine -7.96
Cc1ccccc1C(=O)N1CCN(c2ncnc3c2cnn3-c2ccccc2)CC1	hDAT+cocaine -5.34
CC(C)Oc1ccc(/C(O)=C2/C(=O)C(=O)N(CCN(C)C)C2c2cccs2)cc1 (centres undefined)	none (no result: hDAT+cocaine, MRP reversal)

Screening data (PubChem)
